The results in this text go back to PubChem BioAssay.

Assay [1] is described as follows: inhibitors of TNFa-induced NFkB p65 translocation, primary screen, imaging, HUVEC, MLSMR starter and 10KST1 sets (AID 438;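 active means inhibition above 20% together with a positive visual image hit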;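 further: compound added about 3h40 before a 20 min TNFalpha stimulation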;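 on inhibition: signal is the nuclear over cytoplasmic p65 intensity ratio per well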). The conditions noted are these: HUVEC TNFa-induced p65 nuclear translocation; cell count: measured here: nuclei count (cytotoxicity indicator), at 2.08 µM; inhibition: at 2 µM, stronger effect = higher value, 0% TNFa-plus-vehicle, 100% no-TNFa wells.
Assay [2] is described as follows: reduction of polyQ htt aggregates in cells – imaging, exon1htt(103Q)mCFP cells, high-content imaging, primary screen (AID 483;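 active means visual image review flags a hit and inhibition of aggregation exceeds 20%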;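 further: compound exposure lasted 3 days before fixation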;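 on nuclei count: percent of the per-plate median nuclei count of sample wells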). The conditions noted are these: exon1htt(103Q)mCFP cell line, aggregate imaging, at 2 µM; inhibition of aggregation: stronger effect = higher value; nuclei count: measured here: cell count, toxicity.
Assay [3] is described as follows: endothelial E-selectin expression blockers – imaging, HUVEC, immunofluorescence, MLSMR starter and 10KST1 sets, primary screen (AID 487;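 active means visually confirmed hit in the image check and inhibition above 20%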;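 on inhibition: signal is fraction of cell area covered by stained E-selectin grains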;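 on nuclei count: 100% = median nuclei count of all wells on the same plate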). The conditions noted are these: HUVEC TNFalpha-induced E-selectin immunofluorescence imaging, at 2 µM; inhibition: stronger effect = higher value; nuclei count: measured here: cell number, toxicity.
Assay [4] concerns the target Voltage-gated potassium channel subunit beta-2 (Rattus norvegicus) (UniProt P62483). As to the kind of experiment: inhibitors of rat Kvbeta2 reductase activity – biochemical, NADPH fluorescence, primary screen (AID 622;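 active means fluorescence slope higher than the sample average by over 3 SD, cut at about -0.22 in these data, passing the limit was not always enough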;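 further: slope of raw intensity against log time taken from 70 to 1610 s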). The conditions noted are these: recombinant KvBeta, 4-cyanobenzaldehyde reduction, at 10 µM, stronger effect = higher value.
Assay [5] shares this target. As to the kind of experiment: enhancers of rat Kvbeta2 NADPH turnover – biochemical, NADPH fluorescence, primary screen (AID 623;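 active means NADPH fluorescence slope more negative than the mean of all samples by about 3 SD, 99.7% confidence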;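 further: fluorescence intensity change per second fitted from 20 to 320 s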). As to conditions: Recombinant KvBeta, NADPH fluorescence decrease slope, 10 min; at 10 µM; stronger effect = lower value.
The target in assay [6] is Alpha-2C adrenergic receptor (Homo sapiens) (UniProt P18825). As to the kind of experiment: compounds altering alpha2C-coupled GIRK flux – cell-based, HEK293 alpha2C/GIRK1/2, thallium flux, primary screen (AID 624;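 active means fluorescence slope after compound addition differing from the mean of all screened samples at 99.7% confidence, in either direction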;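 further: slope of fluorescence ratio to pre-addition baseline per second over 15 to 24 s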). As to conditions: thallium flux BTC fluorescence, at 10 µM, actives lie on both sides.
Assay [7] in a line: blockers of RIG-like receptor reporter activation – cell-based, Sendai virus stimulus, luciferase, 10K MLSCN set, TLR/RLR signaling modifier project, primary screen (AID 602276).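 Further: firefly luciferase from ISG56 promoter only with Renilla not read in this screen; 0% = Sendai virus plus DMSO and 100% = medium plus DMSO without virus.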 The conditions noted are these: HEK293 RL24 IRF3 luciferase reporter, at 10 µM, stronger effect = higher value.
Assay [8] is described as follows: TLR3 IRF3 reporter activation blockers – cell-based, poly I:C stimulus, luciferase, 10K MLSCN set, primary screen (AID 602277;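 active means inhibition of the reporter signal at or above 50%; inactive means inhibition below 50%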). The conditions noted are these: HEK293-TLR3 RL24 IRF3 luciferase reporter, at 10 µM, stronger effect = higher value. In general terms: A reporter such as luciferase makes a cellular process visible.

The structures appear in SMILES notation. Activity calls are given as the source filed them.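 How the source made its calls, unless noted: active means inhibition at or above 50% at 10 µM; inactive means inhibition below 50%.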

By inhibition is commonly meant the drop in the measured response relative to a control, in per cent.

Alpha-2C adrenergic receptor (Homo sapiens), sequence (P18825 whole entry, looked up): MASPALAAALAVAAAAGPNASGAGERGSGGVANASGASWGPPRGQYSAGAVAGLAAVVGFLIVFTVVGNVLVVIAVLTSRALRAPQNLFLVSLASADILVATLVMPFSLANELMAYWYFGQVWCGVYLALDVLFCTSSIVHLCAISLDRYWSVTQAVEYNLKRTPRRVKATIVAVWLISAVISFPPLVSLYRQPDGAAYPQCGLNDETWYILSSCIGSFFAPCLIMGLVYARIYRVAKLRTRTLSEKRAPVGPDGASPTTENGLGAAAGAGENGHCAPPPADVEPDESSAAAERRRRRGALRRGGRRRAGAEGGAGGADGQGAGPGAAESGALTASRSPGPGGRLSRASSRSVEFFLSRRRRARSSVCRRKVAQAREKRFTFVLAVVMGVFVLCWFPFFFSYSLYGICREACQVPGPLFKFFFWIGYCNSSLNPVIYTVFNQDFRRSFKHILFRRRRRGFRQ
Voltage-gated potassium channel subunit beta-2 (Rattus norvegicus), sequence (P62483 whole entry, looked up): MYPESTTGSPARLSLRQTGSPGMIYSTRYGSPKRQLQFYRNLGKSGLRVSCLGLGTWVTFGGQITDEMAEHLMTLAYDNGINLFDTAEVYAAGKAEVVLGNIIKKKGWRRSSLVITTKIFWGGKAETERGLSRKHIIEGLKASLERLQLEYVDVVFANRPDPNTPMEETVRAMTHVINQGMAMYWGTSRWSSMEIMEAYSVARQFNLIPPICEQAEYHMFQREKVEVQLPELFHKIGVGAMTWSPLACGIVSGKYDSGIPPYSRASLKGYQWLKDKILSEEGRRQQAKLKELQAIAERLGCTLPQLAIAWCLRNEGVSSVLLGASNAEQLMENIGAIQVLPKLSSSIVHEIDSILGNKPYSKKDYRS

Regarding `CCCCn1c(SCC(=O)Nc2cc(C)on2)nnc1-c1cccnc1`, the cell count in assay [1] turned out to be 414. Further, the inhibition in assay [1] was -3.9% (inactive); in assay [3], -26.4% (inactive); in assay [7], 11.3% (inactive); in assay [8] it was 6.93% (inactive). For the same molecule, the inhibition of aggregation in assay [2] was 1.7% (inactive). Further, the nuclei count was found to be 121% in assay [2] and 123% in assay [3]. For the same molecule, in assay [4], the fluorescence slope is -0.00106 (inactive). In addition, the NADPH fluorescence slope in assay [5] is -3.1e-05 (inactive). Further, the slope in assay [6] is 0.00399 (inactive).
In the case of `CCCCN(C)C(=O)CS(=O)(=O)Cc1nc(-c2cccc(OC)c2)oc1C`, the cell count in assay [1] is 737. In addition, the inhibition is 1.1% (inactive) in assay [1], -26.7% (inactive) in assay [3], 16.1% (inactive) in assay [7] and 16.3% (inactive) in assay [8]. Further, the inhibition of aggregation in assay [2] is 13.9% (inactive). Moreover, the nuclei count in assay [2] amounted to 98.3%; in assay [3], 115%. The fluorescence slope in assay [4] was -0.518 (inactive). Moreover, the NADPH fluorescence slope in assay [5] was -3.7e-05 (inactive). For the same molecule, in assay [6], the slope is 0.00718 (inactive).
As for `CC1=C(C(=O)Nc2ccccc2C)C2(CCCC2)C(C(N)=O)C(=O)N1` (centres undefined), in assay [1], the cell count came to 683. Further, the inhibition in assay [1] is 0% (inactive); in assay [3], -126% (inactive); in assay [7] it was 13.6% (inactive); in assay [8], 17.8% (inactive). Further, the inhibition of aggregation in assay [2] is -25.1% (inactive). Besides, the nuclei count came out at 99% in assay [2] and 106% in assay [3]. Also, the fluorescence slope in assay [4] was -0.483 (inactive). In assay [5], the NADPH fluorescence slope was -4.6e-05 (inactive). For the same molecule, in assay [6], the slope is 0.0058 (inactive).
In the case of `COc1ccc(CNC(=O)c2cc3c(=O)n4ccccc4nc3n(Cc3ccco3)c2=N)cc1`, the cell count in assay [1] was 666. The inhibition is -7.8% (inactive) in assay [1], -30.5% (inactive) in assay [3], 14.5% (inactive) in assay [7] and 20.4% (inactive) in assay [8]. Further, in assay [2], the inhibition of aggregation is -28.6% (inactive). The nuclei count in assay [2] was 127%; in assay [3], 113%. In assay [4], the fluorescence slope is -0.597 (inactive). The NADPH fluorescence slope in assay [5] is -6e-07 (inactive). Also, the slope in assay [6] is 0.0063 (inactive).
Consider `Oc1ccc(Cl)cc1-c1cc(-c2ccccc2)n[nH]1`, for which, in assay [1], the cell count came to 524. The inhibition in assay [1] is -11.4% (inactive); in assay [3] it was -6.5% (inactive); in assay [7], -23.7% (inactive); in assay [8], -37% (inactive). The inhibition of aggregation in assay [2] is 26.3% (inactive). The figures for the nuclei count in assay [2] and in assay [3] were 81.5% and 80.2%, respectively. Moreover, the fluorescence slope in assay [4] was -0.557 (inactive). In assay [5], the NADPH fluorescence slope is -1.3e-05 (inactive). Also, the slope in assay [6] is 0.00732 (inactive).
For the molecule `COc1ccc(-c2nc3c(c(=O)n(C)c(=O)n3C)n2CC2CC(c3ccccc3)=NO2)cc1OC` (centres undefined), the cell count in assay [1] was determined as 233. Besides, the inhibition in assay [1] was -3.2% (inactive); in assay [3], -3.5% (inactive); in assay [7] it was 29.6% (inactive); in assay [8], 30.8% (inactive). For the same molecule, in assay [2], the inhibition of aggregation was 5.3% (inactive). Further, the figures for the nuclei count in assay [2] and in assay [3] were 87.9% and 86.7%, respectively. Moreover, the fluorescence slope in assay [4] is -0.587 (inactive). For the same molecule, the NADPH fluorescence slope in assay [5] was -2.7e-05 (inactive). In addition, the slope in assay [6] is 0.00673 (inactive).
For the molecule `COCCn1c(SCC(=O)Nc2sc(C)c(C)c2C#N)nnc1C(C)C`, the cell count in assay [1] is 593. The inhibition in assay [1] is -11.7% (inactive); in assay [3] it was 18.9% (inactive); in assay [7], 11.9% (inactive); in assay [8], 5.56% (inactive). Also, the inhibition of aggregation in assay [2] is 25.9% (inactive). In addition, the nuclei count in assay [2] was found to be 73%; in assay [3] it was 78.2%. In assay [4], the fluorescence slope was -0.491 (inactive). Further, in assay [5], the NADPH fluorescence slope is -7.2e-05 (inactive). Besides, in assay [6], the slope was 0.00431 (inactive).
Consider `COc1cccc(C(c2nnnn2CCc2ccccc2)N2CCN(c3ccccc3)CC2)c1OC` (centres undefined), for which the cell count in assay [1] was 605. The inhibition was -23.5% (inactive) in assay [1], 48.8% (inactive) in assay [3], 18.8% (inactive) in assay [7] and 10.1% (inactive) in assay [8]. Moreover, the inhibition of aggregation in assay [2] was -19.6% (inactive). The nuclei count in assay [2] was determined as 94.9%; in assay [3] it was 91.6%. The fluorescence slope in assay [4] was -0.516 (inactive). Also, the NADPH fluorescence slope in assay [5] was -3e-06 (inactive). Moreover, the slope in assay [6] was 0.00514 (inactive).
Take `COC(=O)c1cn(C(=O)c2ccc(Br)o2)c2ccccc12`: the cell count in assay [1] was 309. Moreover, the inhibition was -12.5% (inactive) in assay [1], -179% (inactive) in assay [3], 0.625% (inactive) in assay [7] and 18% (inactive) in assay [8]. In assay [2], the inhibition of aggregation is 17.4% (inactive). Also, the nuclei count in assay [2] stood at 97.7%; in assay [3], 101%. For the same molecule, the fluorescence slope in assay [4] was -0.33 (inactive). Also, in assay [5], the NADPH fluorescence slope is -2.6e-05 (inactive). Further, the slope in assay [6] is 0.00583 (inactive).
Regarding `CC1=C(C(=O)N2CCCCC2)C(c2cccs2)C2=C(CCCC2=O)N1` (centres undefined), in assay [1], the cell count worked out at 332. In addition, the inhibition is -3.9% (inactive) in assay [1], -31.6% (inactive) in assay [3], 7.2% (inactive) in assay [7] and 6.53% (inactive) in assay [8]. Further, the inhibition of aggregation in assay [2] was 8.9% (inactive). Besides, the results for the nuclei count in assay [2] and in assay [3] were 95.9% and 92.4%, respectively. For the same molecule, the fluorescence slope in assay [4] was -0.29 (inactive). Further, in assay [5], the NADPH fluorescence slope is -3.5e-05 (inactive). Besides, the slope in assay [6] was 0.0061 (inactive).
For the molecule `CC(C)CNC(=O)C1CC(=O)OC12CCCCC2` (centres undefined), the cell count in assay [1] amounted to 661. For the same molecule, the inhibition is -32.6% (inactive) in assay [1], -18.4% (inactive) in assay [3], 12.4% (inactive) in assay [7] and 19.6% (inactive) in assay [8]. In assay [2], the inhibition of aggregation is 4.3% (inactive). Besides, the nuclei count in assay [2] was found to be 96.4%; in assay [3], 107%. Further, the fluorescence slope in assay [4] was -0.594 (inactive). Further, the NADPH fluorescence slope in assay [5] is -6.1e-05 (inactive). Also, the slope in assay [6] is 0.00558 (inactive).
In the case of `Cn1nnc2cc(C(=O)N3CCCCCC3)ccc21`, the cell count in assay [1] worked out at 933. The inhibition is 2.7% (inactive) in assay [1], -5.7% (inactive) in assay [3], -1.25% (inactive) in assay [7] and 12.6% (inactive) in assay [8]. For the same molecule, the inhibition of aggregation in assay [2] was -9% (inactive). Also, the nuclei count in assay [2] was 105%; in assay [3], 107%. For the same molecule, in assay [4], the fluorescence slope was -0.478 (inactive). For the same molecule, in assay [5], the NADPH fluorescence slope is -4.7e-05 (inactive). Moreover, the slope in assay [6] was 0.00659 (inactive).
For the molecule `Cc1ccc2cc3cc(C(=O)NCCN4CCOCC4)oc3nc2c1`, the cell count in assay [1] amounted to 760. For the same molecule, the inhibition in assay [1] was -5% (inactive); in assay [3], -36.3% (inactive); in assay [7], 7.18% (inactive); in assay [8], 8.18% (inactive). In assay [2], the inhibition of aggregation was 3.7% (inactive). For the same molecule, the figures for the nuclei count in assay [2] and in assay [3] were 105% and 111%, respectively. The fluorescence slope in assay [4] was -0.0588 (inactive). The NADPH fluorescence slope in assay [5] was -2.5e-05 (inactive). Moreover, in assay [6], the slope was 0.00283 (inactive).
For the molecule `CCOC(=O)N1CCN(C(=O)CCc2ccc(S(=O)(=O)NCCc3ccccc3)cc2)CC1`, in assay [1], the cell count came out at 735. Further, the inhibition in assay [1] was -1.6% (inactive); in assay [3] it was -24.7% (inactive); in assay [7] it was 2.18% (inactive); in assay [8] it was 5.38% (inactive). The inhibition of aggregation in assay [2] is 4.3% (inactive). In addition, the nuclei count in assay [2] was found to be 102%; in assay [3] it was 123%. Also, in assay [4], the fluorescence slope was -0.413 (inactive). In addition, the NADPH fluorescence slope in assay [5] is -9.6e-06 (inactive). Moreover, in assay [6], the slope is 0.00346 (inactive).
